From PubChem BioAssay
Cycloheximide cs – counter-screen for Shiga toxin inhibitors: cycloheximide protein synthesis inhibition; cell reporter, cycloheximide protein synthesis inhibition counterscreen; max response, %; actives 12% (n = 300,000); in the data active means max response mostly above about 13%, no sharp cut-off; inactive means mostly below about 14%; further: read at 38.3 µM for the half of the compounds with a filed dose
SARS PLpro yeast – inhibitors of SARS-CoV papain-like protease in yeast; S. cerevisiae expressing SARS-CoV PLpro, growth rescue; actives 0.19% (n = 330,000); Potency, µM (top dose mostly 32.9 µM), actives largely listed as activators; calls by dose curve; further: nearly all actives have a fitted effect of over 55% in size
AmpC no deterg – AmpC beta-lactamase inhibition without detergent; actives 0.52% (n = 330,000); Potency, µM (highest dose often 57.1 µM), actives largely listed as inhibitors; AID 485341; AmpC nitrocefin hydrolysis, absorbance 480 nm, 0.0001% Triton; P00811; further: nearly all actives have a fitted effect of over 20% in size
Target sequence (P00811 whole entry, looked up): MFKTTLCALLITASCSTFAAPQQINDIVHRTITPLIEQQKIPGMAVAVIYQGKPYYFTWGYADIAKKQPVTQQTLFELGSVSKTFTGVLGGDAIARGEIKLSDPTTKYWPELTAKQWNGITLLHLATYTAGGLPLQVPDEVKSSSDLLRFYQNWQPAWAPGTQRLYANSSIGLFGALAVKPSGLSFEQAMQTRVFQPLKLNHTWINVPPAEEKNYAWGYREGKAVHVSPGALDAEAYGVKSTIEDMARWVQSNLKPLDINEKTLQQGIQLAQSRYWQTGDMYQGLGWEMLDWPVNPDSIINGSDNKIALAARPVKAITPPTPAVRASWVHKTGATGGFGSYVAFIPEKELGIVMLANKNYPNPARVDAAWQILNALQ
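AmpC (5.3 nM in the dispensed reagent) in 20 mM phosphate pH 7.0 with 0.01% (detergent screen) or 0.0001% Triton X-100 was preincubated with compounds for 15 min at room temperature. Nitrocefin was then added from an 800 uM solution, and hydrolysis was followed at 480 nm.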
AMA1-RON2 inh – disrupts binding of P. falciparum AMA1 to RON2 | actives 0.2% (n = 360,000) | AlphaScreen AMA1-biotinylated RON2 peptide binding | Potency, µM (top dose mostly 58.2 µM), actives largely listed as inhibitors; further: nearly all actives have a fitted effect of over 45% in size
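AMA1 (3D7) with his tag at 25 nM final met compounds first, then biotinylated RON2 peptide at 25 nM; detection used donor plus acceptor beads, 10 µg/mL apiece, read by AlphaScreen after 30 min at room temperature.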
Shiga toxin inh – Shiga toxin inhibition. Vero cells, Shiga toxin protein synthesis inhibition reporter. inhibition, % at 38.7 µM. actives 9.2% (n = 290,000); in the data active means inhibition mostly above about 28%, no sharp cut-off; inactive means mostly below about 43%
AmpC inh detg – blocks E. coli AmpC beta-lactamase in detergent assay; AmpC hydrolysis of nitrocefin, absorbance 480 nm, 0.01% Triton; Potency, µM (series often up to 114 µM), hits mostly inhibitors; actives 0.041% (n = 370,000); AID 485294; further: nearly all actives have a fitted effect of over 25% in size
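AmpC (5.3 nM in the dispensed reagent) in 20 mM phosphate pH 7.0 with 0.01% (detergent screen) or 0.0001% Triton X-100 was preincubated with compounds for 15 min at room temperature. Nitrocefin was then added from an 800 uM solution, and hydrolysis was followed at 480 nm.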
Of the large screens only hits and unclear results are named; the others gave an inactive call. The full list was thinned out, with hits kept by preference. Unless noted, the call rests on the fitted dose curve; in most records, active means well fitted curve in the direction sought with a large enough effect; inconclusive means small, poorly fitted or top-dose-only effect, or another doubt; inactive means no such curve, though single readings can be large; an effect the other way counts as inactive or inconclusive.

Oc1ccc(Br)cc1-c1cc(-c2ccccc2Cl)[nH]n1	Cycloheximide cs 19, Shiga toxin inh 42
O=C(CSc1ccc(-c2cccnc2)nn1)N1CCCCC1	none
CCCOC(=O)c1ccc(S(N)(=O)=O)o1	none
CCN(CC)C(=O)c1sc(N2C(=O)Nc3ccccc3N2O)c(C(=O)OC)c1C	none
COc1ccc(OC)c(CN2CCC(N3CCC(C(=O)NC4CC4)CC3)CC2)c1	none
COc1ccc(C(=O)NC(C)CCc2ccccc2)cc1 (stereo not given)	Cycloheximide cs 19 (no result: Shiga toxin inh)
COc1ccccc1Oc1ccc(Oc2ccccc2OC)cc1	Cycloheximide cs 41
COc1cccc(-c2ccc(SCC(=O)c3ccccc3)nn2)c1	Shiga toxin inh 48
COc1ccc(C2Nc3ccccc3C(=O)N2c2ccccc2)cc1CN1CCOCC1 (stereo not given)	none
CC(=O)Nc1ccc(N=NC2C(=O)N(C(N)=S)N=C2C)cc1 (stereo not given)	Cycloheximide cs 20.8
Cc1ccc(-n2ncc3c(Nc4cccc(C)c4)ncnc32)cc1	none (no result: Cycloheximide cs, SARS PLpro yeast, AmpC no deterg, AMA1-RON2 inh, Shiga toxin inh)
Nc1nc(-c2ccccc2)cc(N2CCCCC2)n1	AmpC inh detg inconclusive
COc1ccccc1OCCSc1nc(-c2ccc(C(C)(C)C)cc2)nc2cc(=O)[nH]n12	none (no result: Cycloheximide cs, SARS PLpro yeast, AmpC no deterg, AMA1-RON2 inh, Shiga toxin inh)
CC(C)(C)c1ccc(OCC(=O)NCc2ccco2)c(Br)c1	Cycloheximide cs 30
COC(=O)c1ccc(COC(=O)c2cccnc2Cl)cc1	Cycloheximide cs 37
O=C(N/C=C/n1cnc2cc(C(F)(F)F)ccc21)c1ccccc1	none
Cc1cc(/C=C(\C#N)C(=O)Nc2ccccc2)c(C)n1-c1cccnc1	Cycloheximide cs 33.2, Shiga toxin inh 62.4
COc1ccc(S(=O)(=O)N2CCOCC2)cc1NC(=O)c1ccc(Cl)cc1	AmpC inh detg inconclusive (no result: Cycloheximide cs, SARS PLpro yeast, Shiga toxin inh)
CCCn1c(-c2ccc(OC)cc2)nc2nc3ccccc3nc21	none
CCOC(=O)C1CCCN(Cc2c(Cl)cccc2Cl)C1 (stereo not given)	none (no result: SARS PLpro yeast, AmpC no deterg)
Cc1ccc(-n2cc(CN3CCN(C(=O)c4ncn[nH]4)CC3)c(-c3ccc(F)cc3)n2)cc1	Cycloheximide cs 17
Cc1ccc(-c2nnc(SCC#CCOC(=O)c3ccco3)o2)cc1	Cycloheximide cs 27
c1ccc(-c2nnc(CN3CCCCC3)o2)cc1	Cycloheximide cs 41, Shiga toxin inh 75
COc1cc(C)ccc1OCCOc1ccccc1Cl	Cycloheximide cs 31, Shiga toxin inh 61
COc1ccc2c(c1)C(=O)CC(c1ccccc1F)O2 (stereo not given)	Cycloheximide cs 13, Shiga toxin inh 36
CCOc1ccc(NC(=O)c2ccc(NCC(=O)N3CCCCCC3)cc2)cc1	Cycloheximide cs 26.9
O=C1c2ccccc2C(=O)N1Cc1nc(-c2ccccn2)no1	Cycloheximide cs 46, Shiga toxin inh 47 (no result: SARS PLpro yeast, AmpC no deterg)
C/C(CC(=O)Nc1c(C)cc(C)cc1C)=N\NC(=O)c1cnccn1	Cycloheximide cs 50, AmpC inh detg inconclusive
CCCc1nnc(SCc2ccc(OCC)cc2)n1N	AmpC inh detg inconclusive
Cc1cc2cc(CNC(=O)c3ccc4c(c3)OCO4)ccc2[nH]1	Cycloheximide cs 20
CCOC(=O)CC(=O)CSc1nnc2sc3ccccc3n12	none
CCOC(=O)C1=C(N)Oc2c(oc(CO)cc2=O)C1c1c(F)cccc1Cl (stereo not given)	none
CSCc1ccc(C(=O)NCc2ccc(F)cc2)cc1	none
CN=c1scc(C)n1/N=C/c1ccc2c(c1)OCO2	Cycloheximide cs 28, AMA1-RON2 inh inconclusive, Shiga toxin inh 69, AmpC inh detg inconclusive
COc1ccccc1-c1cc2nc(C)c(CCC(=O)NCc3ccco3)c(C)n2n1	AmpC inh detg inconclusive
O=C(c1ccc(Cl)nc1)c1cccs1	none
CC1CCc2onc(C(=O)NCc3ccco3)c2C1 (stereo not given)	Cycloheximide cs 38, Shiga toxin inh 85
CCc1cccc(CC)c1NC(=O)NC1CCCCC1	AmpC inh detg inconclusive
O=C(CSc1nc2ccccc2[nH]1)c1ccc(Cl)s1	Cycloheximide cs 39, Shiga toxin inh 86
Oc1ccc(Cl)cc1C1=Nc2ccccc2N=C(c2ccco2)C1	none
CCOC(=O)NC(NCc1cccc(C(F)(F)F)c1)(C(F)(F)F)C(F)(F)F	none
CN(C)S(=O)(=O)N1CCC(CO)(CCc2ccccc2)CC1	none
CC(=O)OCC#CCSc1nc2ccccc2n1C	SARS PLpro yeast 22µM
Nc1cc(=O)[nH]c(SCC(=O)Nc2ccc(Cl)c(Cl)c2)n1	none
COc1ccc(C2=NN(C(=O)COC(=O)c3ccc(S(C)(=O)=O)c([N+](=O)[O-])c3)C(c3ccco3)C2)cc1 (stereo not given)	none (no result: Cycloheximide cs, Shiga toxin inh, AmpC inh detg)
CN(C)c1nc(SCCOC(=O)c2ccccc2)nc(N(C)C)n1	AMA1-RON2 inh inconclusive
O=C(COc1cccc2cccnc12)Nc1nccs1	Cycloheximide cs 33, Shiga toxin inh 53
O=C(COc1ccc2c(c1)OCO2)Nc1ccccc1F	Cycloheximide cs 41, Shiga toxin inh 108, AmpC inh detg inconclusive
O=C(CCc1c[nH]c2ccccc12)N1CCCCCCC1	none
CCN(CC)CCOC(=O)c1ccc(N=CC2=C(O)CC(C)(C)CC2=O)cc1	none (no result: Cycloheximide cs, SARS PLpro yeast, AmpC no deterg, Shiga toxin inh, AmpC inh detg)
C/C(=N/NC(=O)c1cccs1)c1ccc(N2CCOCC2)cc1	Cycloheximide cs 51, Shiga toxin inh 70
COc1ccc(NC(=O)Nc2ccccc2C(N)=O)cc1OC	none (no result: SARS PLpro yeast, AmpC no deterg)
O=C(CSc1nnnn1-c1ccccc1)c1ccco1	Cycloheximide cs 36
O=C(Nc1nc2ccsc2c(=O)s1)c1ccc(F)cc1Cl	Cycloheximide cs 33, Shiga toxin inh 73
CCC(=O)Nc1ccccc1C(=O)C(=O)Nc1ccccc1	Cycloheximide cs 35, Shiga toxin inh 38
Cc1c(C(=O)N/N=C/c2ccoc2)cccc1[N+](=O)[O-]	AmpC inh detg inconclusive
COCCOC(=O)C1=C(N)Oc2c(c(=O)oc3ccccc23)C1c1ccncc1 (stereo not given)	none
O=C(Nc1nc(-c2ccncc2)cs1)c1ccco1	none
N=c1c2ccccc2nnn1-c1ccc(C(F)(F)F)cc1	Cycloheximide cs 40, Shiga toxin inh 76
COc1cc(NC(=O)c2ccc3c(c2)OCCO3)ccc1NC(=O)c1ccco1	Cycloheximide cs 19, Shiga toxin inh 39
Cc1ccc(NC2=NC(=S)N(CC#N)C23CCCCC3)cc1	AmpC inh detg inconclusive
Cc1ccc(NC(=O)c2sc(-n3nc(C)c(CCC(C)C)c3C)nc2C)cc1C	none (no result: Cycloheximide cs, SARS PLpro yeast, AmpC no deterg, AMA1-RON2 inh, Shiga toxin inh)
CC(C)NC(=O)c1cc2c(-c3ccc(Cl)cc3)nn(C)c2s1	AmpC inh detg inconclusive
